According to PubChem BioAssay (Tox21):
Unmarked numbers belong to inactive results. Activity calls are given as the source filed them. Calls come from the whole dose curve; as a rule, active = well fitted curve in the direction sought with a large enough effect in the repeat runs; inconclusive = weak or mixed curves; inactive = flat fitted curve, though single readings scatter.

assay: qHTS assay to test for compound auto fluorescence at 460 nm (blue) in HEK293 cell free culture (AID 720681); settings: cell-free medium, autofluorescence 405/460 nm (blue); series mostly up to 91.3 µM; fluorescence, % of fluorescent control: at the top concentration
Method in brief: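 Blue fluorescence (Ex 405/Em 460 nm, triamterene-equivalent) was read immediately after pin transfer of compound or DMSO into medium (DMEM, 10% FBS) without cells.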
% is set by controls: 0 for no effect and ±100 for the full control effect; potency is the fitted concentration of half-maximal effect.

**Q.** Which “fluorescence, % of fluorescent control” value does the source give for `O=C1CCc2cc(OCCCCc3nnnn3C3CCCCC3)ccc2N1` here?
**A.** The value was -0.101% [at 46 µM].

**Q.** For `CCCNCCC`, which “fluorescence, % of fluorescent control” value is on record?
**A.** Its value is 0.0913%.

**Q.** With `CC(C(=O)O)c1ccc2c(c1)[nH]c1ccc(Cl)cc12` (stereo unspecified) as the compound, how does the “fluorescence, % of fluorescent control” value read?
**A.** The value was 0.1% [at 46 µM].

**Q.** With `O=C1CCc2ccc(OCCCCN3CCN(c4cccc(Cl)c4Cl)CC3)cc2N1` as the compound, how does the “fluorescence, % of fluorescent control” value read?
**A.** The value was -0.002% [at 46 µM].

**Q.** With `COC(=O)C1=C(C)NC(C)=C(C(=O)OCCN2CCN(C(c3ccccc3)c3ccccc3)CC2)C1c1cccc([N+](=O)[O-])c1` (stereo unspecified) as the compound, how does the “fluorescence, % of fluorescent control” value read?
**A.** The value was 0.0178% [at 46 µM].

**Q.** With `C#C[C@]1(OC(C)=O)CC[C@H]2[C@@H]3CCC4=C[C@@H](OC(C)=O)CC[C@@H]4[C@H]3CC[C@@]21C` as the compound, how does the Potency read?
**A.** Its Potency is “inactive”.

**Q.** With `Nc1nc(-c2ccccc2)cs1` as the compound, how does the “fluorescence, % of fluorescent control” value read?
**A.** Its value is -0.101%.

**Q.** Which Potency does the source give for `CC1(C)[C@@H](O)CC[C@]2(C)[C@H]3C(=O)C=C4[C@@H]5C[C@@](C)(C(=O)O)CC[C@]5(C)CC[C@@]4(C)[C@]3(C)CC[C@@H]12` here?
**A.** The Potency was “inactive”.

**Q.** For `COc1cccc2c1C(=O)c1c(O)c3c(c(O)c1C2=O)C[C@@](O)(C(C)=O)C[C@@H]3O[C@H]1C[C@H](N)[C@H](O)[C@H](C)O1`, which Potency is on record?
**A.** The Potency was “inactive”.

**Q.** For `CCc1cccc(CC)c1NC(=O)CN(CC(=O)O)CC(=O)O`, which fluorescence, % of fluorescent control is on record?
**A.** The fluorescence, % of fluorescent control was 0.0332% [at 18.6 µM].

**Q.** For `Cc1c(C)c2c(c(C)c1OC(=O)c1cccnc1)CC[C@@](C)(CCC[C@H](C)CCC[C@H](C)CCCC(C)C)O2`, which “fluorescence, % of fluorescent control” value is on record?
**A.** Its value is 0.0427% [at 46 µM].

**Q.** For `CN1CCC[C@@H]1CCO[C@](C)(c1ccccc1)c1ccc(Cl)cc1`, which “fluorescence, % of fluorescent control” value is on record?
**A.** Its value is -0.0732% [at 46 µM].

**Q.** With `O=c1oc2cc(O)ccc2c2oc3cc(O)ccc3c12` as the compound, how does the Potency read?
**A.** Its Potency is 5.01 µM (active).

**Q.** For `Clc1ccnc(Cl)n1`, which “fluorescence, % of fluorescent control” value is on record?
**A.** The value was -0.16% [at 95.7 µM].

**Q.** With `O=C1c2ccccc2C(=O)N1SC1CCCCC1` as the compound, how does the Potency read?
**A.** The Potency was “inactive”.

**Q.** Which “fluorescence, % of fluorescent control” value does the source give for `CNc1ccc([N+](=O)[O-])cc1` here?
**A.** The value was -0.415%.

**Q.** Which “fluorescence, % of fluorescent control” value does the source give for `CCOC(=O)c1ccc(C2CCC(NC[C@H](O)COc3ccc(O)c(NS(C)(=O)=O)c3)CC2)cc1` (stereo partly specified) here?
**A.** The value was 1.7%.

**Q.** For `CN(C)c1ccc(C(=C2C=CC(=[N+](C)C)C=C2)c2ccc(N(C)C)cc2)cc1`, which Potency is on record?
**A.** The Potency was “inactive”.

**Q.** For `CCC(C)[O-].CCC(C)[O-].CCOC(=O)/C=C(/C)[O-].[Al+3]`, which “fluorescence, % of fluorescent control” value is on record?
**A.** The value was -0.0392%.

**Q.** For `CCCCCCCCCCCCCC[N+](C)(C)Cc1ccccc1`, which Potency is on record?
**A.** The Potency was “inactive”.

**Q.** Which “fluorescence, % of fluorescent control” value does the source give for `Oc1cc(Cl)cc(Cl)c1Cl` here?
**A.** The value was -0.274% [at 95.7 µM].

**Q.** For `C#C[C@]1(O)CC[C@H]2[C@@H]3[C@H](C)CC4=C(CCC(=O)C4)[C@H]3CC[C@@]21C`, which “fluorescence, % of fluorescent control” value is on record?
**A.** Its value is 0.0209% [at 46 µM].

**Q.** Which “fluorescence, % of fluorescent control” value does the source give for `Cc1ccc(O)c(O)c1` here?
**A.** Its value is 1.53%.

**Q.** For `Cc1ccc(C)cc1`, which “fluorescence, % of fluorescent control” value is on record?
**A.** Its value is 0.15%.

**Q.** For `CN1CCN2c3ccccc3Cc3ccccc3C2C1` (stereo unspecified), which “fluorescence, % of fluorescent control” value is on record?
**A.** The value was 0.281% [at 46 µM].

**Q.** For `O=C(c1ccc(O)c(O)c1)c1ccc(O)cc1O`, which Potency is on record?
**A.** Its Potency is 35.5 µM (active).

**Q.** With `O=C1NC(=O)[C@@H]2CC=CC[C@H]12` as the compound, how does the “fluorescence, % of fluorescent control” value read?
**A.** Its value is -0.148%.

**Q.** With `CC(C)(C)c1ccc(C(O)CCCN2CCC(C(O)(c3ccccc3)c3ccccc3)CC2)cc1` (stereo unspecified) as the compound, how does the Potency read?
**A.** The Potency was “inactive”.

**Q.** Which Potency does the source give for `Cc1cc(=O)oc2cc(O)cc(O)c12` here?
**A.** Its Potency is 39.8 µM (active).

**Q.** With `Cc1cc(C(C#N)c2ccc(Cl)cc2)c(Cl)cc1NC(=O)c1cc(I)cc(I)c1O` (stereo unspecified) as the compound, how does the “fluorescence, % of fluorescent control” value read?
**A.** Its value is 0.276% [at 46 µM].

**Q.** With `CC[C@H](C)COC(=O)/C=C/c1ccc(N=Cc2ccc(OC)cc2)cc1` as the compound, how does the “fluorescence, % of fluorescent control” value read?
**A.** The value was 5.24%.

**Q.** With `COC1=C(OC)C(=O)C(CCCCCCCCCCO)=C(C)C1=O` as the compound, how does the “fluorescence, % of fluorescent control” value read?
**A.** The value was -0.117% [at 46 µM].

**Q.** With `Cc1ccc(O)c(N)c1` as the compound, how does the “fluorescence, % of fluorescent control” value read?
**A.** Its value is 0.127%.

**Q.** For `COC(C)=O`, which Potency is on record?
**A.** The Potency was “inactive”.

**Q.** With `CN1CCN(Cc2cc(-c3ccc4[nH]c(=O)oc4c3)co2)[C@@H](c2ccc(F)cc2)C1` as the compound, how does the “fluorescence, % of fluorescent control” value read?
**A.** The value was 1.17%.

**Q.** For `C/C=C/C=C/COC(=O)C(C)C`, which “fluorescence, % of fluorescent control” value is on record?
**A.** Its value is 0.956%.
